# Source: PubChem
# IL1B secr inh – qHTS for Inhibitors of Inflammasome Signaling: IL-1-beta AlphaLISA Primary Screen; THP-1 LPS/ATP IL-1B secretion, AlphaLISA, 16 h; hits give low values; activity change, % at 57.5 µM; actives 4.7% (n = 360,000); in the data active = activity change below about -50%; inconclusive = mostly about -30% to -49%
#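 Secreted IL-1B measured by AlphaLISA bead assay after 16 h compound exposure of THP-1 cells; compounds (final up to 57.5 uM) added 1 h before LPS (250 ng/mL) and ATP (1.25 mM) stimulation; lower signal means less secretion.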
# DT40 TDP1 CPT – qHTS for Inhibitors of human tyrosyl-DNA phosphodiesterase 1 (TDP1): qHTS in cells in presence of CPT. chicken DT40 Tdp1-/-;hTDP1 cells + 20 nM CPT, ATP luminescence, 48 h. Potency, µM (series often up to 46.2 µM), inactives show top-dose activity change, negative = growth inhibition, most hits filed as inhibitors. actives 12% (n = 420,000). AID 686979, 2013; note: potency is the fitted concentration of half-maximal effect; nearly all actives have a fitted effect of over 55% in size
#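 Chicken DT40 Tdp1-/- cells stably complemented with human TDP1 were seeded at 400 cells/well in medium containing 20 nM camptothecin, exposed to pin-transferred compounds, and grown at 37 °C for at least 48 hr. Viability was read as ATP luminescence.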
# ALOX12 inh – Primary qHTS assay for inhibitors of human arachidonate 12S-lipoxygenase (ALOX12): Round 2; Polyunsaturated fatty acid lipoxygenase ALOX12 (Homo sapiens), P18054; purified 12hLO, xylenol orange hydroperoxide absorbance; Potency, µM (doses to about 108 µM), for inactives: top-dose activity change, negative = inhibition, most hits filed as inhibitors; actives 1.1% (n = 580,000); note: potency is the fitted concentration of half-maximal effect
# Target sequence (P18054 whole entry, looked up): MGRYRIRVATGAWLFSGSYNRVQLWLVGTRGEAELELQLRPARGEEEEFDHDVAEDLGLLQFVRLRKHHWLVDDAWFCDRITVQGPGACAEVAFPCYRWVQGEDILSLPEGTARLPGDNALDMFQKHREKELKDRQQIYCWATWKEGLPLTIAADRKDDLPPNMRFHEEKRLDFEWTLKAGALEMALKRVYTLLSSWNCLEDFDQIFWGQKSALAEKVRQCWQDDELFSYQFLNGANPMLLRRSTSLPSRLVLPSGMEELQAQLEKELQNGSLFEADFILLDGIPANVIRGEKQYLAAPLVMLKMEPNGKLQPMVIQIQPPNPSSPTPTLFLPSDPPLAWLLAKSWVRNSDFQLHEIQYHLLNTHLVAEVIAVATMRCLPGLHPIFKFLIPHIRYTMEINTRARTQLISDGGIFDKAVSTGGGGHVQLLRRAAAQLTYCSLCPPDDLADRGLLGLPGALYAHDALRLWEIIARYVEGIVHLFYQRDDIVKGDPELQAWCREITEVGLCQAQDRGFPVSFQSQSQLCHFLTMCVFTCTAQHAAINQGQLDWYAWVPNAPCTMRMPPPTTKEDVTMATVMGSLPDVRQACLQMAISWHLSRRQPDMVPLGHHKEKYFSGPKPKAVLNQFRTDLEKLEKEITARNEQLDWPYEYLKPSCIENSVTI
#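 Purified human 12hLO (150 nM final) in 25 mM Hepes, 0.01% Triton X-100, pH 7.0 was preincubated 15 min at room temperature with compound. Then 40 uM arachidonic acid was added, 30 min. Hydroperoxide was read by Fe-XO absorbance ratio 573/405 nm.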
# HT1080-NT tox – qHTS for induction of synthetic lethality in tumor cells producing 2HG: qHTS for the HT-1080-NT fibrosarcoma cell line. HT-1080-NT fibrosarcoma viability, CellTiter-Glo ATP luminescence, 48 h. Potency, µM (titrated, usually from 46.1 µM), without a hit: at the highest dose activity, negative = less viability, hits mostly cytotoxic. actives 1.6% (n = 360,000);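 note: NT is the 2HG producing partner of a matched IDH1 knockdown line; potency is the fitted concentration of half-maximal effect; 0% = DMSO-treated cells and -100% = media-only wells without cells; nearly all actives have a fitted effect of over 55% in size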
#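 Fibrosarcoma NT cells, 750 per well in 5% FBS RPMI, were exposed to compound for 48 hours. Viability: CellTiter-Glo luminescence.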
# HT1080 IDH1KD tx – qHTS for induction of synthetic lethality in tumor cells producing 2HG: qHTS for the HT-1080-IDH1KD cell line | HT-1080 IDH1 knockdown viability, ATP luminescence, 48 h | Potency, µM (series often up to 46.1 µM), without a hit: at the highest dose activity, negative = toxicity, most hits filed as cytotoxic | actives 2% (n = 360,000) | AID 686971, 2013;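 note: potency is the fitted concentration of half-maximal effect; 0% = DMSO wells and -100% = cell-free medium wells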
#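 Knockdown cells (IDH1KD HT-1080) received compounds 2 h after plating at 750 cells/well and were kept 48 h at 37 °C in 5% FBS RPMI. A CellTiter-Glo luminescence read gave % activity for curve fitting.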
# TDP1 cell noCPT – qHTS for Inhibitors of human tyrosyl-DNA phosphodiesterase 1 (TDP1): qHTS in cells in absence of CPT; DT40 Tdp1-/- hTDP1 cells, no CPT, ATP luminescence, 48 h; Potency, µM (top dose mostly 46.2 µM), without a hit: at the top dose activity change, negative = growth inhibition, most hits filed as inhibitors; actives 15% (n = 420,000); AID 686978, 2013; note: potency is the fitted concentration of half-maximal effect; nearly all actives have a fitted effect of over 55% in size
#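 Stably hTDP1-transfected Tdp1-null chicken DT40 cells were treated with library compounds minus camptothecin and grown for at least 48 hr at 37 °C, after which cellular ATP was quantified by luminescence.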
# The depositor's hits bear a star; ? = inconclusive; . = not tested or not shown; [ ] = remark or other dose. Many of the other results were omitted from the sample, so hits are more common in it than they were. Unless noted, calls come from the whole dose curve; as a rule, active = well fitted curve in the direction sought with a large enough effect; inconclusive = small, poorly fitted or top-dose-only effect, or another doubt; inactive = no such curve, though single readings can be large; an effect the other way counts as inactive or inconclusive. Unless noted, % is set by controls: 0 for no effect and ±100 for the full control effect.
SMILES,IL1B secr inh,DT40 TDP1 CPT,ALOX12 inh,HT1080-NT tox,HT1080 IDH1KD tx,TDP1 cell noCPT
CC1(c2ccccn2)Nc2ccccc2-c2nc3ccccc3n21 (stereo not given),-29,18µM*,-16%,1%,3%,16µM*
CNc1nc2c(c(=O)n(C)c(=O)n2C)n1Cc1ccccc1,2,?,0%,-2%,-15%,13µM*
CCC(C)NC(=O)C1COC2(CCN(C(=O)CC(C)C)CC2)N1C(=O)c1cccc(OC)c1 (stereo not given),.,.,31%,.,.,.
CCOc1ccc(OCC(=O)N2CCN(S(=O)(=O)c3ccccc3)CC2)cc1,-26,-26%,20%,8%,3%,-20%
CCN(CC)C(=O)C1CCN(Cc2ccc(OCc3ccccc3)cc2)CC1,-57*,-29%,3%,0%,5%,-22%
COc1ccc(C2C(C#N)=C(SC)NC3=C2C(=O)CC(C)(C)C3)cc1 (stereo not given),-15,6.5µM*,?,-8%,-13%,8.2µM*
Cc1ccc(C(=O)N/C(=C\c2ccccc2F)c2nc(=S)[nH][nH]2)cc1,-1,21µM*,?,-2%,-2%,?
CC(=O)Nc1cc([N+](=O)[O-])ccc1N1CCOCC1,-4,0%,-11%,2%,17%,2%
CC(=O)Nc1ccccc1C(=O)C(=O)Nc1ccc(Cl)cc1,6,-14%,-8%,-4%,-10%,-21%
CC(C)c1ccc(-c2nnn(CCCn3c(=O)c4c(ncn4C)n(C)c3=O)n2)cc1,.,.,6%,.,.,.
O=C(CSc1n[nH]c(-c2ccncc2)n1)Nc1ccccc1C(F)(F)F,32,18µM*,0%,6%,5%,10µM*
O=C(O)CCCCCN1C(=O)/C(=C\c2cn(-c3ccccc3)nc2-c2cccs2)SC1=S,0,?,?,-18%,-25%,-18%
c1ccc2c(c1)NC1(CCCCC1)n1c-2nc2ccccc21,0,-10%,-15%,-21%,?,-17%
COc1ccc(OC)c(NC(=O)c2cnc(Nc3ccc(C)c(Cl)c3)c3ccccc23)c1,.,-25%,-24%,.,.,?
Cc1ccc(C)c(CN2CC(C(=O)NCc3ccncc3)C3(CCOCC3)C2)c1 (stereo not given),.,.,46%,.,.,.
Cc1ccc2[nH]c3c(c2c1)CN(C(=O)CN1CCN(Cc2ccc4c(c2)OCO4)CC1)CC3,-21,?,?,21µM*,?,?
O=C(O)CCC(=O)N1Cc2ccccc2CC2(CCCN(Cc3ccc(O)cc3)C2)C1 (stereo not given),.,.,1%[6.33 µM],.,.,.
CCCNc1nc2ccccc2nc1C(=O)Nc1ccccc1C,.,.,-2%,.,.,.
COCc1cc(CC2(NC(C)C)COC2)no1,.,.,8%[176 µM],.,.,.
COc1ccc2cnn(CC(=O)NC3CCCc4c3[nH]c3ccccc43)c(=O)c2c1OC (stereo not given),.,.,40µM*,.,.,.
CN1CCN(C(=O)CSc2nc3ccccc3o2)CC1,.,.,-11%,.,.,.
Cc1ccccc1-c1cc2nc(NCCCN(C)C)n(C)c(=O)c2s1,-81*,?,-22%,?,?,?
COc1ccc2c(c1)C(=O)N(Cc1ccccc1)C(=O)C2(C)C,-15,-2%,2%,-5%,-9%,-30%
Cc1ccc(Sc2ccc([N+](=O)[O-])cc2[N+](=O)[O-])nc1,-188*,2.6µM*,-5%,16µM*,23µM*,2.9µM*
CCOc1ccc(S(=O)(=O)N2CCCCC2)cc1NC(=O)Cc1cc(OC)c(OC)c(OC)c1,11,-14%,-4%,8%,0%,-19%
SMILES,IL1B secr inh,DT40 TDP1 CPT,ALOX12 inh,HT1080-NT tox,HT1080 IDH1KD tx,TDP1 cell noCPT
CCOC(=O)c1c(C)oc2ncnc(NCCCN3CCN(c4cc(C)ccc4C)CC3)c12,.,7.3µM*,0%,.,.,4.6µM*
CC(C)CSc1oc(-c2ccco2)nc1S(=O)(=O)c1ccccc1,?,?,?,5%,8%,26µM*
COCCn1c(C)c(C)c(S(=O)(=O)c2ccc(F)cc2)c1NC(=O)C(C)C,.,.,-3%,.,.,.
Cc1cc(C(=O)c2cc3ccccc3o2)c(C)s1,.,.,14%,.,.,.
CC(=O)N1CCN(S(=O)(=O)c2cccc(C(=O)OCc3ccc(C(C)(C)C)cc3)c2)CC1,15,7.3µM*,-6%,-25%,-20%,8.2µM*
CCOc1ccc(NC(=O)c2sc3nc(C)nc(N4CCOCC4)c3c2C)cc1,-53*,-3%,-1%,-10%,-9%,?
CC(=O)Nc1ccc(CN2Cc3[nH]cnc3C[C@H]2C(=O)NCc2ccc(C(F)(F)F)cc2)cc1,.,.,36%,.,.,.
CCOc1cccc2cc(C(=O)NCc3ccc(F)cc3)c(=N)oc12,-6,?,-10%,16%,17%,23µM*
O=C(NC(NC(=S)Nc1cc(Cl)ccc1Cl)C(Cl)(Cl)Cl)c1ccco1 (stereo not given),-80*,?,?,?,?,-29%
O=C(NCCn1cccn1)c1ccc(OC2CCN(CCc3ccccc3)CC2)cc1,-81*,13%,0%,-4%,1%,-19%
COc1cc(-c2cnc3c(NC=O)cc(-c4cccc(C(=O)NCCN(C)C)c4)cn23)cc(OC)c1OC,129,?,0%,5%,-1%,15µM*
NC(=O)c1ccsc1NC(=O)COC(=O)/C=C/c1ccccc1[N+](=O)[O-],19,?,-15%,-5%,-6%,16µM*
CC[n+]1c(C)sc2c3ccsc3ccc21,51,23µM*,?,6%,9%,16µM*
CCOC(=O)c1ccc(S(=O)(=O)N2CCN(C(=O)CSc3nc4ccccc4o3)CC2)cc1,0,12µM*,-19%,1%,-6%,12µM*
